# Experimental data published in PubChem BioAssay AID624304 (Sanford-Burnham Center for Chemical Genomics, 2012).
# Screen size: about 360,000 compounds; about 1,800 (0.5%) were called active. The sample holds actives, similar compounds and a random draw of the others, so the mix is not that of the screen. A number with no mark means an inactive call.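 How the source made its calls: active means interference check ratio from 0.5 to 1.5 plus GFP to RFP signal ratio inhibition reaching or exceeding a fixed threshold (cut at about 30% in these data, passing the limit was not always enough); inactive means the rest.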
# Assay: suppressors of acrylamide-induced Pgst-4::GFP reporter in worms, primary screen, SKN-1 inhibitor project, whole organism, uHTS, GFP/RFP fluorescence ratio, strain VP596 (AID 624304)
# Conditions: C. elegans VP596 Pgst-4::GFP/RFP ratio, 24 h, at 21.8 µM, active compounds read high
row,SMILES,inhibition
1,OCC(CO)(CO)NCc1ccc(-c2ccccc2)cc1,5.37%
2,O=C(NCCC1=CCCCC1)c1ccc(Cl)c([N+](=O)[O-])c1,7.85%
3,CC1CN(c2cc(=O)n(-c3cccc(Br)c3)c(=O)[nH]2)CC(C)O1 (configuration not stated),5.49%
4,CCOc1ccc(C(CC(=O)O)NC(=O)COc2ccccc2)cc1 (configuration not stated),0.0857%
5,COCCN1C(=O)N(c2ccc(Cl)cc2)C(=O)C1CC(=O)Nc1cc(OC)cc(OC)c1 (configuration not stated),17%
6,Clc1ccc(COn2c(-c3ccc(Cl)cc3Cl)nc3ncccc32)cc1,28.6%
7,CNC(=O)/C(C#N)=C/c1c(F)cccc1Cl,14.6%
8,Cc1cccc(N2CCN(c3ccc(C(N)=O)cc3[N+](=O)[O-])CC2)c1C,6.19%
9,CCOC(=O)C1=C(C)Nc2sc(C(=O)c3ccc(Br)cc3)c(N)c2C1c1ccc(C(=O)OC)cc1 (configuration not stated),37.2% (active)
10,Cc1cccc(OCC(=O)Nc2ccccc2F)c1,11.3%
11,O=C(NC1CCCCCCC1)c1cccs1,22.3%
12,COc1ccccc1N(C)S(=O)(=O)c1ccc(Cl)c(C(=O)Nc2ccncc2)c1,23.4%
13,CC(=O)Nc1ccc(NC(=O)CCN2C(=O)C3CC=CCC3C2=O)cc1 (configuration not stated),-12.5%
14,C#CCN(C[C@H]1[C@H](OC(=O)NC2CCCC2)[C@H](OC(=O)NC2CCCC2)C[C@H]2C(=O)N(c3ccccc3)C(=O)[C@@H]12)S(=O)(=O)c1ccc(C)cc1,11.9%
15,Cc1c(C(=O)NCCN2C(=O)S/C(=C\c3cccs3)C2=O)cccc1[N+](=O)[O-],9.81%
16,COCCn1cnnc1SCC(=O)Nc1cccc(S(=O)(=O)N2CCCCC2)c1,47% (active)
17,O=C(CCCC(=O)N(CC(=O)NC1CCCC1)Cc1ccccc1Cl)Nc1ccccn1,12%
18,CCCCSc1[nH]c(=O)c(C(=O)OCC)cc1C#N,48.3% (active)
19,COc1cccc(CNS(=O)(=O)c2ccc3c(c2)N(C(C)=O)CCS3)c1,19.6%

row,SMILES,inhibition
1,COc1ccc(-c2cc(C(=O)n3cnc4ccccc43)c3ccccc3n2)cc1,38.1% (active)
2,CCn1c(SCc2cc(=O)n3ccsc3n2)nc2ccccc21,13.5%
3,O=C(CN1C2CCC1CC(NC(=O)C1CC1)C2)NCc1ccccc1 (configuration not stated),35.8% (active)
4,O=C1CC2(CCN(C(=O)COc3ccc(F)cc3)CC2)Oc2ccccc21,-3.05%
5,COc1cccc(CNC(=O)COc2cc(O)c3c(c2)OC(C)(C)CC3=O)c1,8.05%
6,Cc1ccc(-n2ncc3c(=O)n(-c4ccc(C)c(C)c4)c(-c4ccco4)nc32)cc1,18.1%
7,CCCc1cc(=O)n2[nH]c(SCc3ccccc3)nc2n1,11.9%
8,Cn1cc(S(=O)(=O)N2CCN(c3ccc(F)cc3)CC2)c(=O)n(C)c1=O,1.81%
9,O=C1CCC([N+](=O)[O-])C(c2ccccc2Br)N1 (configuration not stated),9.01%
10,Cc1ccc(C)c(NC(=O)COC(=O)c2nn(C)c(=O)c3ccccc23)c1,0.693%
11,CN(C(=O)c1ccccc1)c1nccnc1C#N,-2.1%
12,COc1ccc(C(=O)N/N=C(\C)CC(=O)Nc2ccc(Cl)cn2)cc1,3.73%
13,COC(=O)CCCC1=CC2=CC(=O)C(C)(OC(=O)c3cccs3)C(=O)C2=CN1CC(C)C (configuration not stated),41% (active)
14,Oc1cccc2cc(-c3ccncc3)cnc12,-1.84%
15,CCN(CC)S(=O)(=O)c1ccc(N(C)Cc2ccc(C(F)(F)F)cc2)nc1,3.82%
16,Brc1ccc2nc(N3CCCC3)sc2c1,52% (active)
17,CNc1cc(-c2c(OC)cccc2OC)ncn1,4.47%
18,c1csc(-c2nc(-c3ccncc3)no2)c1,47.4% (active)
19,Cc1cccc(NC(=O)NC2(C)CCS(=O)(=O)C2)c1 (configuration not stated),-6.44%

row,SMILES,inhibition
1,COC(=O)CNC(c1ccccc1Cl)c1cc(Br)ccc1NC(=O)CCN1CCOCC1 (configuration not stated),35.2% (active)
2,O=C(O)/C(=C/c1cccnc1)NC(=O)c1ccccc1,0.0898%
3,C=C(C)c1cccc(C(C)(C)NC(=O)N2CCN(c3ncccn3)CC2)c1,36.7% (active)
4,Cc1ccc(F)cc1NC(=O)CSCc1c(C)noc1C,-5.42%
5,O=C(NCCCn1ccnc1)C(=O)NCC1OCCN1S(=O)(=O)c1cc(F)ccc1F (configuration not stated),-7.89%
6,CC(C)Nc1ccc(-n2nc3ccccc3[n+]2[O-])cc1,8.98%
7,Cn1nnc2cc(C(=O)NCCC3=CCCCC3)ccc21,35.4% (active)
8,Cc1c(C(=O)NCC(c2ccco2)N2CCCC2)oc2ccc(Cl)cc12 (configuration not stated),3.49%
9,O=C(OCC(=O)N1CCCC1=O)c1cc(S(=O)(=O)N2CCOCC2)ccc1Cl,6.4%
10,S=c1[nH]ccn1-c1ccc(Cl)cc1,1.55%
11,O=C(c1ccc(Cl)cc1)n1cnc2ccccc21,11.4%
12,CCOC(=O)N1CCN(C(=O)c2ccc(CN(c3ccc(C)c(C)c3)S(C)(=O)=O)cc2)CC1,6.59%
13,O=Cc1c(Cl)cccc1Cl,2.42%
14,COc1ccccc1NC(=O)CCN1CCN(c2ccc(Cl)cc2)CC1,8.41%
15,CCOc1ccc(N2C(=O)/C(=C/c3ccc(C)o3)N(C)C2=S)cc1,-1.02%
16,CCNc1nc(NC(C)C)nc(N2CC(=O)N(CC(=O)OCC)C2=N)n1,3.01%
17,Cc1ccc(-c2nc3c(Cl)cc(C(F)(F)F)cn3c2Cc2cccc(Cl)c2)cc1,9.6%
18,O=C(CCn1c(=S)[nH]c2ccccc2c1=O)NCCCN1CCCC1=O,36.5% (active)
19,COc1ccc(C(O)c2nc(-c3ccc(OC)nc3)cs2)cc1 (configuration not stated),-3.44%
